± gives the standard deviation of the averaged measurements. Whole data set: some 33,000 sequences, median “E-score (rank enrichment, -0.5 to 0.5)” near -0.0068, cut for the highest 2% near 0.24. The sample holds the highest values, similar sequences and a random draw of the others, so the mix is not that of the screen.
tested on: muMax20 (Max(13-93) K31hArg/K57hArg, M65Nle); test: PBM 8-mer E-score (E-score (rank enrichment, -0.5 to 0.5)); higher = stronger preferential binding
Procedure: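 Protein binding microarray (universal PBM chip covering all 10-mers in fixed probe flanks) with chemically synthesized human Max(13-93) bHLH-LZ analogs (not full-length Max) bearing noncanonical residues (hArg, Tha, Aib, Nle at 65) and aromatic Cys staples. Read-out per 8-mer (and its reverse complement): E-score (rank-based enrichment, -0.5 to 0.5) and Z-score of median probe intensity.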

First: AACATAAT
Second: ATCATGAA
The “PBM 8-mer E-score” value of the first is higher: 0.31 ± 0.035 for the first, 0.111 ± 0.029 for the second.

AACATAAC and ATCATAAT are within error of each other in “PBM 8-mer E-score” value: 0.18 ± 0.13 for the first, 0.288 ± 0.047 for the second.

First: ATCATGAG
Second: ATCATAAA
The “PBM 8-mer E-score” value of the first is lower: 0.111 ± 0.046 for the first, 0.212 ± 0.046 for the second.

CGCGCCAG and ATTGAGAC are within error of each other in “PBM 8-mer E-score” value: -0.222 ± 0.12 for the first, -0.0808 ± 0.13 for the second.

First: GTGACAAA
Second: AATAATGC
The “PBM 8-mer E-score” value of the first is lower: 0.0325 ± 0.033 for the first, 0.1872 ± 0.0018 for the second.

Compared with AATAATGT, AATAATGG is lower in “PBM 8-mer E-score” value: 0.258 ± 0.068 for the first, 0.0129 ± 0.086 for the second.

Compared with CATAATGA, GATAATGA is lower in “PBM 8-mer E-score” value: 0.0649 ± 0.033 for the first, -0.00519 ± 0.014 for the second.

Going from AATAATGA to GCTCTTTA, the “PBM 8-mer E-score” value falls from 0.269 ± 0.062 to 0.0129 ± 0.059.

Going from CGAAACAG to CCCGGCTC, the “PBM 8-mer E-score” value falls from -0.176 ± 0.0078 to -0.299 ± 0.021.

First: CTCGGTTC
Second: GTTTTACA
The “PBM 8-mer E-score” value of the first is lower: -0.185 ± 0.018 for the first, 0.0874 ± 0.0056 for the second.

Going from GTGGTAAC to ATGGTAAC, the “PBM 8-mer E-score” value rises from 0.102 ± 0.049 to 0.26 ± 0.046.

ATGGTAAG and GATAGTAC are within error of each other in “PBM 8-mer E-score” value: 0.0283 ± 0.054 for the first, 0.0698 ± 0.03 for the second.

GCCCACCC and ACCCACCC are within error of each other in “PBM 8-mer E-score” value: 0.294 ± 0.07 for the first, 0.299 ± 0.091 for the second.

ACCCACCA and GCCCACAC are within error of each other in “PBM 8-mer E-score” value: 0.0656 ± 0.034 for the first, 0.0523 ± 0.0056 for the second.

Compared with CCCCACCC, GCCCACCA is lower in “PBM 8-mer E-score” value: 0.165 ± 0.027 for the first, -0.032 ± 0.095 for the second.

AACGGCCG and ACCCCGAG are within error of each other in “PBM 8-mer E-score” value: -0.0126 ± 0.14 for the first, -0.142 ± 0.045 for the second.

CATACCAG and ATGTATTC are within error of each other in “PBM 8-mer E-score” value: 0.0299 ± 0.094 for the first, 0.107 ± 0.074 for the second.

Compared with CTGTATTA, CTATATTA is higher in “PBM 8-mer E-score” value: 0.129 ± 0.013 for the first, 0.199 ± 0.042 for the second.

Compared with GTATATTA, ATGTATTA is lower in “PBM 8-mer E-score” value: 0.28 ± 0.025 for the first, 0.22 ± 0.012 for the second.

ATATATTA and ATGTATTG are within error of each other in “PBM 8-mer E-score” value: 0.225 ± 0.056 for the first, 0.251 ± 0.048 for the second.

ATGTATCG and GTGTATTA are within error of each other in “PBM 8-mer E-score” value: 0.213 ± 0.065 for the first, 0.277 ± 0.0053 for the second.

AGCTAGAA and GGTCCACA are within error of each other in “PBM 8-mer E-score” value: -0.0154 ± 0.041 for the first, -0.0698 ± 0.11 for the second.

GACGCAGA and CCCAGTAG are within error of each other in “PBM 8-mer E-score” value: -0.0585 ± 0.079 for the first, -0.0372 ± 0.037 for the second.

CGGTAACA and AGCCTGCA are within error of each other in “PBM 8-mer E-score” value: -0.0167 ± 0.022 for the first, 0.0231 ± 0.12 for the second.

First: AGCGTTGC
Second: CCGGCCGC
The “PBM 8-mer E-score” value of the first is higher: -0.0889 ± 0.092 for the first, -0.23 ± 0.0085 for the second.

Compared with CGCGGGTA, ATGATTGA is higher in “PBM 8-mer E-score” value: -0.0475 ± 0.074 for the first, 0.127 ± 0.063 for the second.

Going from ACCCAACC to GATAATCA, the “PBM 8-mer E-score” value rises from 0.0711 ± 0.054 to 0.311 ± 0.07.

GCTAATCA and GATAATCC are within error of each other in “PBM 8-mer E-score” value: -0.0154 ± 0.012 for the first, -0.0364 ± 0.011 for the second.

First: TATAATCA
Second: AATAATCA
The “PBM 8-mer E-score” value of the first is higher: 0.247 ± 0.037 for the first, 0.08847 ± 8.5e-05 for the second.

Going from CATAATCA to ACTCCTCT, the “PBM 8-mer E-score” value falls from 0.08 ± 0.021 to -0.0496 ± 0.01.

Going from GCCAAGAA to ACCGAAAC, the “PBM 8-mer E-score” value falls from 0.106 ± 0.011 to -0.0608 ± 0.064.

Compared with ATCCTCAA, CATCGCAA is higher in “PBM 8-mer E-score” value: -0.0775 ± 0.063 for the first, 0.0394 ± 0.039 for the second.

GGGCGGAC and CGGCGGGA are within error of each other in “PBM 8-mer E-score” value: -0.19 ± 0.067 for the first, -0.2043 ± 0.0015 for the second.

Compared with CGCGGGGA, GGGCGGGA is higher in “PBM 8-mer E-score” value: -0.0158 ± 0.054 for the first, 0.256 ± 0.051 for the second.

Compared with GGCGGGAA, GGCGGGGA is higher in “PBM 8-mer E-score” value: -0.0111 ± 0.026 for the first, 0.245 ± 0.082 for the second.

AGGCGGGA and AAGCCTAG are within error of each other in “PBM 8-mer E-score” value: 0.0523 ± 0.011 for the first, 0.0589 ± 0.067 for the second.

CGCTTCAC and GGAACGAC are within error of each other in “PBM 8-mer E-score” value: -0.106 ± 0.011 for the first, -0.0812 ± 0.036 for the second.

Going from GACGCTCC to AATTAATA, the “PBM 8-mer E-score” value rises from -0.151 ± 0.072 to 0.271 ± 0.013.

Going from AATTAACA to AATTAATG, the “PBM 8-mer E-score” value falls from 0.244 ± 0.008 to 0.139 ± 0.05.

GTTTAATA and CTTTAATA are within error of each other in “PBM 8-mer E-score” value: 0.218 ± 0.022 for the first, 0.16 ± 0.04 for the second.

CATTAACA and AATTAATT are within error of each other in “PBM 8-mer E-score” value: 0.22 ± 0.1 for the first, 0.213 ± 0.015 for the second.

ATTTAATA and TATTAAAA are within error of each other in “PBM 8-mer E-score” value: 0.245 ± 0.097 for the first, 0.226 ± 0.062 for the second.

First: CATTAATA
Second: TATTAATA
The “PBM 8-mer E-score” value of the first is lower: 0.188 ± 0.011 for the first, 0.288 ± 0.051 for the second.

Source: the supplement of paper PMC12636033
